JMJD2E inh – blocks human JMJD2E demethylase activity; B2RXH2; JMJD2E catalytic domain, FDH-coupled NADH fluorescence (FDH is formaldehyde dehydrogenase); Potency, µM (series often up to 57.1 µM), for inactives: at the highest dose activity change, negative = inhibition, most hits filed as inhibitors; 1.6% of 230,000 active; AID 2147;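 further: potency means the concentration at half of the fitted maximal effect; 0% = wells with enzyme and -100% = buffer wells without enzyme; nearly all actives have a fitted effect of over 50% in size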
GoLoco inh red – RGS12 GoLoco-Gai1 interaction inhibition. P63096. Gai1:RGS12 GoLoco peptide FP, rhodamine, 10 min. Potency, µM (titrated, usually from 61.6 µM), for inactives: at the top dose activity, negative = inhibition, actives largely listed as inhibitors. 0.44% of 230,000 active. AID 880; active means well fitted inhibition curve with a large enough effect, not every such curve was filed as active; inactive means no such curve, though single readings can be large or run the other way; further: potency means the concentration at half of the fitted maximal effect; nearly all actives have a fitted effect of over 30% in size
ALDH1A1 inh – inhibitors of human aldehyde dehydrogenase 1A1 | P00352 | Purified ALDH1A1, NADH fluorescence, propionaldehyde substrate | Potency, µM (highest dose often 75.3 µM), for inactives: top-dose activity, negative = inhibition, hits mostly inhibitors | 7.3% of 220,000 active | AID 1030;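 further: potency means the concentration at half of the fitted maximal effect; plate controls were no enzyme wells and a reference inhibitor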
NPSR antag – blocks cAMP signaling of the human neuropeptide S receptor; Q6W5P4; AID 1461; 1% of 220,000 active; Potency, µM (top dose mostly 38.3 µM), for the others: at the highest dose activity change, negative = inhibition, usual class: inhibitors; CHO-NPSR cells, cAMP TR-FRET, antagonist mode; active means well fitted curve in the direction sought with a large enough effect; inconclusive means small, poorly fitted or top-dose-only effect, or another doubt; inactive means no such curve, though single readings can be large; an effect the other way counts as inactive or inconclusive; further: potency means the concentration at half of the fitted maximal effect; nearly all actives have a fitted effect of over 50% in size
Target sequence (Q6W5P4 whole entry, looked up): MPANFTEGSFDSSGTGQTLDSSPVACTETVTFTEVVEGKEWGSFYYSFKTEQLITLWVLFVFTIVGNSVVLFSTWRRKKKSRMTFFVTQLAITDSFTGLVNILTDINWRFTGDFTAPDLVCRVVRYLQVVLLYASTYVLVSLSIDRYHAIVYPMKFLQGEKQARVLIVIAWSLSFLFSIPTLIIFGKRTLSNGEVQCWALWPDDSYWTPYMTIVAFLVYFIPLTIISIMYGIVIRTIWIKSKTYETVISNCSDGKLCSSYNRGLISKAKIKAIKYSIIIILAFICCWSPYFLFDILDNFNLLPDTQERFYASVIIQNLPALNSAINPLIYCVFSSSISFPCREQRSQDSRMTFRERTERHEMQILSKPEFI
FBPA coupling cs – counter-screen for Giardia aldolase inhibitors: coupling enzyme system; activity change, negative = inhibition, % at 58.2 µM, hits read low; 0.67% of 290,000 active; coupling enzyme system counterscreen, AmpLite Red fluorescence; in the data active means activity change below about -30%
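Final compound at 57.5 uM, incubated 10 min at RT with coupling enzyme reagent (glyceraldehyde-3-phosphate), then 20 min with substrate and AmpLite Red detection. Fluorescence read at 525/598 nm; tests interference with the coupling assay, not aldolase inhibition.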
Sfp PPTase inh – blocks B. subtilis Sfp PPTase activity; 3.5% of 310,000 active; Biochemical Sfp PPTase activity, qHTS; Potency, µM, for inactives: largest response in the series, negative = inhibition, usual class: inhibitors; AID 1490; Q9F4F7; active means well fitted curve in the direction sought with a large enough effect; inconclusive means small, poorly fitted or top-dose-only effect, or another doubt; inactive means no such curve, though single readings can be large; an effect the other way counts as inactive or inconclusive;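 further: the enzyme is Sfp with the accession as filed and its product quenches rhodamine fluorescence; potency means the concentration at half of the fitted maximal effect; 0% = enzyme reaction without inhibitor and -100% = no enzyme wells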
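After 15 min at room temperature with compound, 15 nM Sfp received 5 uM rhodamine-CoA plus 12.5 uM BHQ-2-ybbR (50 mM Hepes pH 7.6, 10 mM MgCl2). Rate came from the fluorescence difference over 30 min, ex 525/em 598 nm.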
Active calls of the source: *; u = inconclusive; x = not tested or not shown; [ ] = another dose, or the depositor's remark. Compounds with a hit are over-represented: about 8.5% of the library has one in this group of screens. Unless noted, the call rests on the fitted dose curve; in most records, active means well fitted inhibition curve with a large enough effect (not every such curve was filed as active); inconclusive means small, poorly fitted or top-dose-only effect, or another doubt; inactive means no such curve, though single readings can be large or run the other way. Unless noted, on the % scale 0 is the no-effect control and ±100 the full control effect.

SMILES | JMJD2E inh | GoLoco inh red | ALDH1A1 inh | NPSR antag | FBPA coupling cs | Sfp PPTase inh
COC(=O)c1sccc1NC(=O)CSc1ccccc1NC(=O)CNC(C)C | 15% | 8% | 3.5µM* | u | -1 | 7%
Cc1ccc(C)c(NC(=O)CN2C(=O)COc3ccc(S(=O)(=O)N4CCCC4)cc32)c1 | x | x | x | x | -1 | 9%
OCCC1CN(Cc2ccccc2O)CCN1CCCc1ccccc1 (stereo unspecified) | x | x | x | x | -1 | 19%
C/C(=C\c1ccc(C)o1)C(=O)c1c(C)cc(C)[nH]c1=O | -2% | -22% | u | 25% | -2 | 32µM*
CC(C)CNC(=S)Nc1ccc(Oc2ccccc2)cc1 | -8% | x | u | -14%[46.1 µM] | 7 | 1%
O=C1C(Cl)=C(NCCCO)C(=O)c2ccccc21 | -3% | 21% | -3% | -8%[46.1 µM] | -38* | 0%
Cc1ccc(C(=O)CCC(=O)N2CCN(C(=O)c3ccco3)CC2)cc1 | 3% | 2% | 22µM* | 2% | -2 | 5%
Cc1cc(C)nc(NC(=O)C(c2ccccc2)c2ccccc2)c1 | -6% | 2% | 14µM* | -22% | -1 | 0%
N#C/C(=C/c1ccccc1[N+](=O)[O-])c1nnc2n1CCCCC2 | -9% | 0% | 22µM* | 18% | 0 | 4%
COc1cccc(C2C3=C(N=c4s/c(=C\c5ccc(OCC(=O)O)cc5)c(=O)n42)c2ccccc2CC3)c1 (stereo unspecified) | -6% | 0% | x | -58% | -2 | 56µM*
S=C1NC2=C(CCC/C2=C\c2ccc(Cl)cc2)C(c2ccc(Cl)cc2)N1 (stereo unspecified) | -7% | 3% | 13µM* | 37% | -3 | 7.9µM*
Cc1nc(N)sc1-c1csc(N(C)c2ccc(O)cc2)n1 | -20% | 11% | 14µM* | -29%[46.1 µM] | -6 | 6%
CC(NC(=O)CNC(=O)c1sc2ccccc2c1Cl)c1cccnc1 (stereo unspecified) | x | x | x | x | 1 | -1%
Cc1cc(NC(=O)CCC(=O)N(CC(=O)NCC2CCCO2)c2cccc(F)c2)no1 (stereo unspecified) | x | x | x | x | -1 | 2%
O=C1c2c(O)cccc2Cc2cccc(O)c21 | -9% | -7% | 25µM* | x | 1 | -9%
Cc1ccc(/C=N/NC(=O)c2ccncc2)o1 | 0% | -3% | u | 7% | 1 | -19%
Cc1cccc(NC(=O)CSc2nc3nc(C)cc(C)n3n2)c1 | x | x | x | x | 0 | 27%
COC(=O)C(Cc1ccccc1)NC(=O)CNC(=O)c1ccccc1OC (stereo unspecified) | x | x | x | x | 1 | 0%
COC(=O)CSc1nc2ccccc2o1 | 13% | -1% | 5% | -1%[46.1 µM] | 6 | 7%
O=C(Nc1ncc2c(n1)CC(c1ccco1)CC2=O)c1ccco1 (stereo unspecified) | -10% | 6% | x | -1% | -4 | 32µM*
O=C(NCc1ccc2c(c1)OCO2)C1CC(c2ccccc2O)=NO1 (stereo unspecified) | -2% | 6% | 11µM* | -18%[46.1 µM] | -4 | -12%
O=C(O)C1C2CCC(O2)C1C(=O)Nc1ccc(O)cc1 (stereo unspecified) | 1% | 16µM* | u | 11% | -36* | u
CC1CCc2c(sc3nc(C(C)(C)C)nc(N4CCN(C(=O)CCl)CC4)c23)C1 (stereo unspecified) | x | x | x | x | -2 | -10%
Cc1cc(C)cc(NC(=S)N2CCN(c3ncccn3)CC2)c1 | 8% | x | -4% | -7%[46.1 µM] | -1 | 27%
COc1ccc(C(=O)NCc2cnn(C)c2C)cc1OC1CCN(C(C)C)CC1 | x | x | x | x | 1 | 2%
O=[N+]([O-])c1ccc(N/N=C/c2cccnc2)cc1 | x | x | x | x | -5 | 2%
Cc1ccc(NC(=O)CCCCCN2C(=O)[C@@H]3Cc4ccccc4CN3C2=O)c(Cl)c1 | x | x | x | x | x | 16%
CN(Cc1cn(-c2ccccc2)nc1-c1ccc2c(c1)OCO2)Cc1nccn1C | 1% | -8% | u | 54% | -8 | 79µM*
CCOCCCNC(=S)Nc1cc(C)cc(C)c1 | 8% | 12% | 2% | -14% | 3 | -6%

Screening results (PubChem)
